EWS-Fli inh = EWS/Fli-driven NR0B1 reporter inhibitors, primary screen, A673 cells, NR0B1 luciferase, luminescence, MLPCN library. viability-normalised. 350,000 tested, 0.67% active. inhibition, % at 12.6 µM;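 active means mean inhibition of at least 50% after viability correction, with every replicate also passing that limit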;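 further: firefly luciferase signal divided by Alamar Blue viability fluorescence both relative to DMSO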
HIF-2a inh = HIF-2a reporter inhibitors, primary screen, luminescence, 786-0 RCC cells | inhibition, % at 18.8 µM | 786-0 RCC cells HIF-2a reporter, luciferase luminescence, overnight | 360,000 tested, 0.72% active;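 active means inhibition of the luminescence signal of 40% or more relative to plate controls, in a single-dose primary screen at 18.75 µM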
CF NFkB inh = inhibitors of PAF-induced NF-kB signaling, primary screen, cell-based, GFP fluorescence, uHTS | KKLEB NF-kB-GFP reporter, GFP fluorescence overnight | inhibition, % at 5 µM | 360,000 tested, 0.86% active;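 active means at least 50% inhibition at 5 µM, scaled per plate between neutral and stimulator controls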;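 further: PAF is a Pseudomonas aeruginosa culture filtrate used as stimulus; plate controls were PAF-stimulated DMSO wells for no effect and unstimulated DMSO wells for full effect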
PAX8 reporter = inhibitors of PAX8-driven TPO luciferase reporter, primary screen, RMG-I cells, single concentration. SteadyGlo, 24 h. inhibition, % at 12.6 µM. 360,000 tested, 1.2% active. AID 652154, 2013;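 active means mean replicate inhibition at least 60% with every replicate also reaching 60%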;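 further: luciferase light reporting Pax8 driven TPO promoter activity; plate controls were median of neutral control wells for no effect and mitoxantrone controls for full effect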
KKLEB cytotox = cytotoxicity in KKLEB CF airway cells, primary screen, cytotoxicity control for CF NF-kB inhibitor project, cell-based, uHTS, fluorescence assay plates. KKLEB CF airway cells viability, ATPlite luminescence, overnight; hits give low values; cells stimulated with P. aeruginosa culture filtrate. AID 602141, 2011. activity change (cytotoxicity), % at 5 µM. 360,000 tested, 0.36% active;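 active means corrected activity change at or below -50% at 5 µM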
Mdm2 MdmX conf = retested Mdm2-MdmX interaction blockers, confirmation, cell-based, luminescence, single concentration, set 2. AID 504601, 2011. shares compounds with HIF-2a inh. 740 tested, 99% active. inhibition, % at 8 µM. SaOS-2 split-luciferase Mdm2/MdmX complementation;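 active means mean inhibition of the luminescence signal across two replicates at or above 26 percent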
Target sequence (O15151 whole entry, looked up): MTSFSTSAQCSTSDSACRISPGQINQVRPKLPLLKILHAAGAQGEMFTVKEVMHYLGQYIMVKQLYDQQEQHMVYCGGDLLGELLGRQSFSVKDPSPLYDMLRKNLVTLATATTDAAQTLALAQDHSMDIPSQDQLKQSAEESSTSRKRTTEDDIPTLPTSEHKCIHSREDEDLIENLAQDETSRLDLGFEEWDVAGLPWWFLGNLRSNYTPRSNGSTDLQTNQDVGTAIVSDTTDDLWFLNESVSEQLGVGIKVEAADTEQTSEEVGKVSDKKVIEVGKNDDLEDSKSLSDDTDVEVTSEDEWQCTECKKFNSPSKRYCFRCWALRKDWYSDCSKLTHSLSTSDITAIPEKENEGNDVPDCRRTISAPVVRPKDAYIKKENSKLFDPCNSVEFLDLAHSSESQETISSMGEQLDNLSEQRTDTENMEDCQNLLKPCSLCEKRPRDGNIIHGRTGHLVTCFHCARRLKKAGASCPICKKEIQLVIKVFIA
Target sequence (Q00987 whole entry, looked up): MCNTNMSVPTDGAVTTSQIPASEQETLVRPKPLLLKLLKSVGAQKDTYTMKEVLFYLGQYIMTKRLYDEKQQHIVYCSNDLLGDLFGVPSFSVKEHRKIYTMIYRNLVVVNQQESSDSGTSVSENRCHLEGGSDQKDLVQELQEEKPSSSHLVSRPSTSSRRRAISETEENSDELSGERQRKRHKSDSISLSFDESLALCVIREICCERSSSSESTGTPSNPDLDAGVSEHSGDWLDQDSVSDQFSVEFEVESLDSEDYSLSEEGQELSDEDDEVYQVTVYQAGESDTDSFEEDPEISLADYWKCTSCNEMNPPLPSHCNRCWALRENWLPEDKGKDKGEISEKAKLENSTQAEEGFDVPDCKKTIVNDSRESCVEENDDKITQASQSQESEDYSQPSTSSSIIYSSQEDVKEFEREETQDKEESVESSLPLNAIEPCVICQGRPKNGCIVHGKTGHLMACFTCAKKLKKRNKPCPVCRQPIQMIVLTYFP
HIF-2a conf = HIF-2a reporter inhibitor retest, confirmation, luminescence, 786-0 RCC cells. shares compounds with HIF-2a inh. HIF-2a luciferase reporter luminescence, overnight. inhibition, % at 18.8 µM. 1,800 tested, 56% active. AID 651580, 2012;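 active means mean inhibition across four replicates of at least 40 percent at the single tested concentration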
HIF-1a cs = HIF-1a luciferase reporter signal reduction – MiaPaCa-2 cells, single concentration, counter-screen for HIF-2a inhibitor project, confirmation | shares compounds with HIF-2a inh | MiaPaCa-2 HIF-1a luciferase reporter, desferoxamine, overnight | inhibition, % at 18.8 µM | 1,800 tested, 72% active;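 active means mean inhibition of the reporter signal across four replicates at the single tested dose of 50% or more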
Active calls of the source: *; · = not tested or not shown; ! = not active in a repeat. Hits are enriched below; roughly 2.1% of the tested compounds scored in any of these assays.

SMILES | EWS-Fli inh | HIF-2a inh | CF NFkB inh | PAX8 reporter | KKLEB cytotox | HIF-2a conf | HIF-1a cs | others
O=C(NCc1cc(C(F)(F)F)ccc1Cl)c1cccc2c1C(=O)c1ccc(N3CCCCC3)cc1S2(=O)=O | 18 | -2 | -5 | 14 | -7 | · | ·
COCC(=O)N1CC(=O)N2[C@H](CO)[C@H](c3ccc(C#CC4CCCC4)cc3)[C@@H]2C1 | 7 | · | · | · | · | · | ·
COc1cc2c(cc1OC)C(c1cc(Br)ccc1F)N(C(=O)CCl)CC2 (stereo not given) | 58* | 90* | 105* | -18 | -68* | 97* | 103* | Mdm2 MdmX conf=103*
CCc1nc(Nc2ccncc2)c2oc3ccccc3c2n1 | · | 47* | -60 | · | -4 | 26 | 82*
COc1ccc(C[C@H]2CCc3cnnn3COC[C@@H](Cc3ccccc3)NC2=O)cc1 | 6 | · | · | 10 | · | · | ·
O=[N+]([O-])c1ccc(Sc2nc3ccccc3o2)c([N+](=O)[O-])c1 | 63* | 92* | 68* | · | -42 | 74* | 106*
O=C(NCCc1ccccc1)c1ccc2c(c1)OCCO2 | 90* | 84* | -47 | · | -27 | 91* | 95*
O=C(NCCC1CCCCN1S(=O)(=O)c1ccc(F)cc1)C(=O)NCc1ccncc1 (stereo not given) | 8 | 43* | 16 | 69* | -12 | -3 | 31
CCOc1ccc(N2C(=O)/C(=C/c3cc(OC)c(OC)c(OC)c3)N(CC(=O)OC)C2=S)cc1 | · | 48* | 34 | 32 | -12 | 30 | 47
CCOC(=O)c1nnc(-c2ccccc2)nc1Sc1ccccc1Cl | · | 63* | 31 | · | -6 | 11 | 92*
COc1ccc2cc3c(N)nn(C(=O)c4cccc([N+](=O)[O-])c4)c3nc2c1 | · | 12 | 47 | -5 | -12 | · | ·
CCN(CC)S(=O)(=O)c1cc([N+](=O)[O-])ccc1NNC(=O)Nc1ccc(Cl)c(Cl)c1 | · | 14 | 48 | 89* | -32 | · | · | Mdm2 MdmX conf=94*
CCOc1ccccc1NC(=O)c1nc(S(=O)(=O)Cc2cccc(C)c2)ncc1Cl | 58* | 90* | 87* | 132* | -102* | 86* | 103* | Mdm2 MdmX conf=102*
Cc1ccc(C(=O)Cn2c(C(=O)/C=C/c3ccccc3)nc3ccccc32)cc1 | · | 48* | 10 | · | -16 | -4 | 60*
O=C(/C=C/c1ccccc1)CC(O)(c1ccccc1)C(F)(F)C(F)F (stereo not given) | 66* | 70* | 23 | · | -34 | 53* | 106*
CCOC(=O)C1CCCCN1C(=O)CCc1c(C)nc2ncnn2c1C (stereo not given) | · | 63* | 6 | · | 13 | 49* | 28
COCc1cn(CC[C@@H]2CC[C@@H](NC(=O)Nc3ccccc3)[C@H](CO)O2)nn1 | 0 | · | · | 8 | · | · | ·
CC1CCC(C(C)C)C(OC(=O)Cn2c(-c3ccc(Br)cc3)[n+](C)c3ccccc32)C1 (stereo not given) | 21 | -29 | 54* | 100* | -57*! | · | · | Mdm2 MdmX conf=103*
COCC#Cc1cnc2c(c1)C(=O)N([C@@H](C)CO)C[C@@H](C)[C@H](CN(C)Cc1ccc(-c3ccccc3)cc1)O2 | 15 | · | · | · | · | · | ·
C#CCN(C[C@@H]1[C@@H](OC(=O)NCC2CCCCC2)[C@@H](OC(=O)NCC2CCCCC2)Cn2c(=O)ccc(=O)n21)S(=O)(=O)c1ccc(C)cc1 | 38 | 97* | 106* | 116* | -97* | 99* | 107*
N#CCCN(C(=O)CCl)c1cccc(Cl)c1 | 35 | 14 | 25 | 1 | -10 | · | · | Mdm2 MdmX conf=101*
C[C@@H]1CCCCO[C@@H](CN(C)Cc2ccc(C(F)(F)F)cc2)[C@@H](C)CN([C@H](C)CO)C(=O)c2cc(NC(=O)c3ccccc3)ccc2O1 | 4 | · | · | 14 | · | · | ·
C[C@@H]1CN([C@H](C)CO)C(=O)Cc2cc(NC(=O)C3CCCCC3)ccc2O[C@H]1CN(C)S(=O)(=O)c1cccs1 | -2 | · | · | 5 | · | · | ·
